Reference: PubChem BioAssay AID2284374 (EPA ToxCast)
Inconclusive results are not listed. The source made the active and inactive calls. How the source made its calls: active means hit-call score of the fitted dose curve at least 0.9, where 1 is the maximum; inconclusive means response in the unintended direction; inactive means score below 0.9.

target: human Peroxisome Proliferator-activated Receptor delta (PPARd), PPARD (gene 5467) (UniProt Q03181); experiment: ERF_US_NR_hPPARD: Eurofins (ERF) Nuclear Receptor (NR) Cell Based Protein-Protein Interaction LeadHunter Assay for human Peroxisome Proliferator-activated Receptor delta (PPARd) Agonism
Method: ERF_US_NR_hPPARD is a cell-based, single-readout assay that uses extracted gene-proteins in a cell-line assay. Measurements were taken 5 hours after chemical dosing in a 384-well plate. See PPARdelta Human NHR Cell Based Agonist Protein-Protein Interaction Assay, DiscoverX.ERF_US_NR_hPPARD is an assay component calculated from the ERF_US_NR_hPPARD assay. It is designed to measure radioligand binding using a type of binding reporter as detected by scintillation counting with radiometry technology.Data from the assay component ERF_US_NR_hPPARD was analyzed at the assay endpoint, ERF_US_NR_hPPARD, in the positive analysis fitting direction relative to DMSO as the negative control and baseline of activity. Using a type of binding reporter, gain-of-signal activity can be used to understand changes in binding as they relate to gene PPARD. To generalize the intended target to other relatable targets, this assay endpoint is annotated to the nuclear receptor intended target family, where the subfamily is non-steroidal.
Cells were seeded in a total volume of 20 uL into white walled, 384-well microplates and incubated at 37C overnight prior to testing. Briefly, intermediate dilution of sample stocks was performed to generate 5X sample in assay buffer. 5 uL of 5X sample was added to cells and incubated at 37C for 300 minutes. […] The results are expressed as a percent efficacy of the control ligand.

Chain of human Peroxisome Proliferator-activated Receptor delta (PPARd), PPARD (gene 5467) (Q03181 whole entry, looked up): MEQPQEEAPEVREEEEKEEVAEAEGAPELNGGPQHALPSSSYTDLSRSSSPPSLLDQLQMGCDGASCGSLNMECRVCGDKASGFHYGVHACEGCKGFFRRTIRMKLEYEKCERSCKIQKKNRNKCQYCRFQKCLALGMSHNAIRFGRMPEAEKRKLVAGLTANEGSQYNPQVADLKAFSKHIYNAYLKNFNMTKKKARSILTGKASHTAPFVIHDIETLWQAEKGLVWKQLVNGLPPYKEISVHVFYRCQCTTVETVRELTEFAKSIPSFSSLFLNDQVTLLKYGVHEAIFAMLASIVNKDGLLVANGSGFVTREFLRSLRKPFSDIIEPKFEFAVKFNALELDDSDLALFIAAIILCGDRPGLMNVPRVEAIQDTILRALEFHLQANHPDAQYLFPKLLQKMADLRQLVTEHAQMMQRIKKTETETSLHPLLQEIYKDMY

Q: With `O=C(O)CCC(F)(F)C(F)(F)C(F)(F)F` as the molecule, how does the outcome read?
A: inactive

Q: With `O=C(CC(=O)C(F)(F)C(F)(F)C(F)(F)F)c1cccs1` as the molecule, how does the outcome read?
A: inactive
